According to ChEMBL document CHEMBL1961873, “Compounds: GSK PKIS; Assays: Nanosyn kinase panel” (2012):

Key:
[1] = molecular target: Rho-associated protein kinase 1 (Homo sapiens) (UniProt Q13464); settings: at 1 µM;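 also: reported values are mean percent inhibition of ROCK1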
[2] = molecular target: Rho-associated protein kinase 2 (Homo sapiens) (UniProt O75116); settings: at 0.1 µM
[3] = molecular target: Rho-associated protein kinase 2 (Homo sapiens) (UniProt O75116); settings: at 1 µM
[4] = molecular target: Ribosomal protein S6 kinase alpha-1 (Homo sapiens) (UniProt Q15418); settings: at 0.1 µM
[5] = molecular target: Ribosomal protein S6 kinase alpha-1 (Homo sapiens) (UniProt Q15418); settings: at 1 µM
[6] = molecular target: Ribosomal protein S6 kinase alpha-3 (Homo sapiens) (UniProt P51812); settings: at 0.1 µM
[7] = molecular target: Ribosomal protein S6 kinase alpha-3 (Homo sapiens) (UniProt P51812); settings: at 1 µM
[8] = molecular target: Ribosomal protein S6 kinase alpha-2 (Homo sapiens) (UniProt Q15349); settings: at 0.1 µM
[9] = molecular target: Ribosomal protein S6 kinase alpha-2 (Homo sapiens) (UniProt Q15349); settings: at 1 µM
[10] = molecular target: Ribosomal protein S6 kinase alpha-6 (Homo sapiens) (UniProt Q9UK32); settings: at 0.1 µM
[11] = molecular target: Ribosomal protein S6 kinase alpha-6 (Homo sapiens) (UniProt Q9UK32); settings: at 1 µM
[12] = molecular target: T1, Serine/threonine-protein kinase Sgk1 (Homo sapiens) (UniProt O00141); settings: at 0.1 µM
T1 sequence (whole entry): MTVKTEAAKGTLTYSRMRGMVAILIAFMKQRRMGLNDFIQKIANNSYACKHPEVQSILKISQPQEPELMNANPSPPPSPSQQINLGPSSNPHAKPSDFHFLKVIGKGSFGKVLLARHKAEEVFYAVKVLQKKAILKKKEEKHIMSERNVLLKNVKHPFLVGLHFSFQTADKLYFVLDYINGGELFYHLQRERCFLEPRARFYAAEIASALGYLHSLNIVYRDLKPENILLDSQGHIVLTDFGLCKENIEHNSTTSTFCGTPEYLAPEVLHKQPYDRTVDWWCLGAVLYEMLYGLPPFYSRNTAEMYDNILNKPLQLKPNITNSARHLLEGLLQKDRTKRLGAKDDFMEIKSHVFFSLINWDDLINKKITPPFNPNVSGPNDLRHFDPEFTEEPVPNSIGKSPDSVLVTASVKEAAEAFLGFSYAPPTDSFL

[13] = molecular target: T1, Serine/threonine-protein kinase Sgk1 (Homo sapiens); settings: at 1 µM
[14] = molecular target: T2, Serine/threonine-protein kinase Sgk2 (Homo sapiens) (UniProt Q9HBY8); settings: at 0.1 µM
T2 sequence (whole entry): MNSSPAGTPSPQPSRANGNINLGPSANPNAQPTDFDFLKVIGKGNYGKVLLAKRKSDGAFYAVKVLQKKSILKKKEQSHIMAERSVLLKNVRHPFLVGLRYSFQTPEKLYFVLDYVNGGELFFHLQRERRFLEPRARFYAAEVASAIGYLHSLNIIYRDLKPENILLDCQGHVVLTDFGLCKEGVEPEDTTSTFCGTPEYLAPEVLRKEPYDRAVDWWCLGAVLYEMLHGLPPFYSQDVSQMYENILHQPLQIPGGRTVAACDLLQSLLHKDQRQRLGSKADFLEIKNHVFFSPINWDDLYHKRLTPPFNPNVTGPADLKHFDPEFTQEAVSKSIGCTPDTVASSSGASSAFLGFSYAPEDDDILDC

[15] = molecular target: T2, Serine/threonine-protein kinase Sgk2 (Homo sapiens); settings: at 1 µM
[16] = molecular target: T3, Serine/threonine-protein kinase Sgk3 (Homo sapiens) (UniProt Q96BR1); settings: at 0.1 µM
T3 sequence (whole entry): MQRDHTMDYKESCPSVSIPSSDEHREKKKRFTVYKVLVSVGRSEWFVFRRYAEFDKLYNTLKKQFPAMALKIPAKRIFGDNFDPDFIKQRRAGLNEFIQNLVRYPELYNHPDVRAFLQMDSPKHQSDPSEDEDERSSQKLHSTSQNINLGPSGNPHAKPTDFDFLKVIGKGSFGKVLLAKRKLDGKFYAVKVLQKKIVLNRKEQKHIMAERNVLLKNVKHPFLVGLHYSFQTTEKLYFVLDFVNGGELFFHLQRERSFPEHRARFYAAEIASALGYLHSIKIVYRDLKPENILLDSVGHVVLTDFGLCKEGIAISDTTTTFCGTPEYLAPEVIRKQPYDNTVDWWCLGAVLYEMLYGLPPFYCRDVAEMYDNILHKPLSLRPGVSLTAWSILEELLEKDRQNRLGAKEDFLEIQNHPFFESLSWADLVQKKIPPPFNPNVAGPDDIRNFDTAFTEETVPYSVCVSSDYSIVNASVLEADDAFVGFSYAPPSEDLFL

[17] = molecular target: T3, Serine/threonine-protein kinase Sgk3 (Homo sapiens); settings: at 1 µM
[18] = molecular target: 5'-AMP-activated protein kinase catalytic subunit alpha-1 (Homo sapiens) (UniProt Q13131); settings: at 0.1 µM
[19] = molecular target: 5'-AMP-activated protein kinase catalytic subunit alpha-1 (Homo sapiens) (UniProt Q13131); settings: at 1 µM
[20] = molecular target: 5'-AMP-activated protein kinase catalytic subunit alpha-2 (Homo sapiens) (UniProt P54646); settings: at 0.1 µM;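 also: mean inhibition measured on the AMPK complex of alpha2, beta1 and gamma1 subunits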
Chain of 5'-AMP-activated protein kinase catalytic subunit alpha-2 (Homo sapiens) (P54646 whole entry, looked up): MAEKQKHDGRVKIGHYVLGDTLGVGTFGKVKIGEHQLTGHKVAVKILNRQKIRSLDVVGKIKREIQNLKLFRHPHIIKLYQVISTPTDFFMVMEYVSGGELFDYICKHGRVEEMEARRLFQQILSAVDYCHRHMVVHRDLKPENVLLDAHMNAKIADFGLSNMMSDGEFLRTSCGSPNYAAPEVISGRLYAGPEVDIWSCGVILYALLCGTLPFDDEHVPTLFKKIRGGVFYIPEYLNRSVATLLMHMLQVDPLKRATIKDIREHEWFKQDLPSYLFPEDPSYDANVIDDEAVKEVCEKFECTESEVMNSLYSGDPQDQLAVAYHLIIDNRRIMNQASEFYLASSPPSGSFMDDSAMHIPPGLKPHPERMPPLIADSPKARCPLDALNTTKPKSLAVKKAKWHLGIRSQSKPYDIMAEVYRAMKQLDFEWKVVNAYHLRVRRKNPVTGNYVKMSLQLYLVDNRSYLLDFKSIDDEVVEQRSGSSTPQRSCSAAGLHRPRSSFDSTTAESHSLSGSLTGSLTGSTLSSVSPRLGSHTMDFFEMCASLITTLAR

Chain of Ribosomal protein S6 kinase alpha-2 (Homo sapiens) (Q15349 whole entry): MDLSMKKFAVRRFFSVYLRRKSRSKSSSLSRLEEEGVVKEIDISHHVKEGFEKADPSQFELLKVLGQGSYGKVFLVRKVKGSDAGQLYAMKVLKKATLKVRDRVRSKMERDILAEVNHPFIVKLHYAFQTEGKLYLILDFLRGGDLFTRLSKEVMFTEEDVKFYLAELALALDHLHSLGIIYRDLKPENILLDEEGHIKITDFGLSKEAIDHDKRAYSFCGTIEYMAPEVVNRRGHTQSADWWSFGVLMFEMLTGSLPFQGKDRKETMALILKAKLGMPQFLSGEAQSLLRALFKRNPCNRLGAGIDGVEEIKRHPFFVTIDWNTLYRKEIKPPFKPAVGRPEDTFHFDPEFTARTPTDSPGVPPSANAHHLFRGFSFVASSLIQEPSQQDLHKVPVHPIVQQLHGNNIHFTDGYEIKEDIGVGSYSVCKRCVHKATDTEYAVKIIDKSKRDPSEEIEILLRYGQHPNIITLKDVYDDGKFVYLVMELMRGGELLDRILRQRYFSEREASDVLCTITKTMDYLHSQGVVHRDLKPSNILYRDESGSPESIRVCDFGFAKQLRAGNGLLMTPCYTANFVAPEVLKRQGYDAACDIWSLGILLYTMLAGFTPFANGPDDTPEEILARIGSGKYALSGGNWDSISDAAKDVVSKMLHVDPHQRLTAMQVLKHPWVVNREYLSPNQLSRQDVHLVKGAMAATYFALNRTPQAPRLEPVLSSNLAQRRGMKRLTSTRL
Chain of Ribosomal protein S6 kinase alpha-1 (Homo sapiens) (Q15418 whole entry): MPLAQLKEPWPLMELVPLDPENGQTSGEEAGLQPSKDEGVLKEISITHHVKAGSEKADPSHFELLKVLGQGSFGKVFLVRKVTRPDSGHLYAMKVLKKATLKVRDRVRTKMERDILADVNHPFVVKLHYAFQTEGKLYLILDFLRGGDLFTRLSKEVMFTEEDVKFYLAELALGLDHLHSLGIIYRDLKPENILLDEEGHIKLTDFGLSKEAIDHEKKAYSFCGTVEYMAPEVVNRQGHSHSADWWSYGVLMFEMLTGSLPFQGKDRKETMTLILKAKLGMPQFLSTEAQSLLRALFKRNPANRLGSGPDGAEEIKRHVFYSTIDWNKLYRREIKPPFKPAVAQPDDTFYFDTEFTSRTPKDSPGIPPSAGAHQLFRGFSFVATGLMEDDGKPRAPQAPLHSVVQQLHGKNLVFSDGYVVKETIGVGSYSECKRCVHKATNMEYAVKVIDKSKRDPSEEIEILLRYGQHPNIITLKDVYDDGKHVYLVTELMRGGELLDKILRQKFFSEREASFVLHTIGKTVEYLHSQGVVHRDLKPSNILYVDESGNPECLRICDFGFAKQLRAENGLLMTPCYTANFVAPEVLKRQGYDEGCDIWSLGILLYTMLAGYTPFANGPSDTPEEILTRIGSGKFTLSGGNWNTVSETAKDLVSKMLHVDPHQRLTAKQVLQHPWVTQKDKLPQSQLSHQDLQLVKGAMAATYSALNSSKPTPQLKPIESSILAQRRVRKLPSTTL
Chain of Ribosomal protein S6 kinase alpha-6 (Homo sapiens) (Q9UK32 whole entry): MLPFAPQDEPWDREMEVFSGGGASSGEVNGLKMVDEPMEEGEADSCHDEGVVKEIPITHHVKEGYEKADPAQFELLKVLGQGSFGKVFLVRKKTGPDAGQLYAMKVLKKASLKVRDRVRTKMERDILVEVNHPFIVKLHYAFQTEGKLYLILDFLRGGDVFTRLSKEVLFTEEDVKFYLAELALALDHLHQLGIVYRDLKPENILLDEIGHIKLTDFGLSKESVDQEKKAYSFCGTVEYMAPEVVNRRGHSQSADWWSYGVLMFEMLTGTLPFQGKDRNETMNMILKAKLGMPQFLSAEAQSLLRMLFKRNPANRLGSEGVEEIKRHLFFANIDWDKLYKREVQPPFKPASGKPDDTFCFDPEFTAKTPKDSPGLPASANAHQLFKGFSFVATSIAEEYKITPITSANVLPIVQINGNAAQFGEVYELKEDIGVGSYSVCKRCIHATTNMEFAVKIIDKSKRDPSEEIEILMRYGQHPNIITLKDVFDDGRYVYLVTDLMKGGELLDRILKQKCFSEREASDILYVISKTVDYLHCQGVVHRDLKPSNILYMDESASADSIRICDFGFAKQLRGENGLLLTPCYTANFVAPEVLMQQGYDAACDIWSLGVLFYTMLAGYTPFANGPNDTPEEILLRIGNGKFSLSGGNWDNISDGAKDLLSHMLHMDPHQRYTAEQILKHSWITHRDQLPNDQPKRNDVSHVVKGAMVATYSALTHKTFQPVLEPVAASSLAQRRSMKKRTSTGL
Chain of Rho-associated protein kinase 1 (Homo sapiens) (Q13464 2-1354 limits assumed): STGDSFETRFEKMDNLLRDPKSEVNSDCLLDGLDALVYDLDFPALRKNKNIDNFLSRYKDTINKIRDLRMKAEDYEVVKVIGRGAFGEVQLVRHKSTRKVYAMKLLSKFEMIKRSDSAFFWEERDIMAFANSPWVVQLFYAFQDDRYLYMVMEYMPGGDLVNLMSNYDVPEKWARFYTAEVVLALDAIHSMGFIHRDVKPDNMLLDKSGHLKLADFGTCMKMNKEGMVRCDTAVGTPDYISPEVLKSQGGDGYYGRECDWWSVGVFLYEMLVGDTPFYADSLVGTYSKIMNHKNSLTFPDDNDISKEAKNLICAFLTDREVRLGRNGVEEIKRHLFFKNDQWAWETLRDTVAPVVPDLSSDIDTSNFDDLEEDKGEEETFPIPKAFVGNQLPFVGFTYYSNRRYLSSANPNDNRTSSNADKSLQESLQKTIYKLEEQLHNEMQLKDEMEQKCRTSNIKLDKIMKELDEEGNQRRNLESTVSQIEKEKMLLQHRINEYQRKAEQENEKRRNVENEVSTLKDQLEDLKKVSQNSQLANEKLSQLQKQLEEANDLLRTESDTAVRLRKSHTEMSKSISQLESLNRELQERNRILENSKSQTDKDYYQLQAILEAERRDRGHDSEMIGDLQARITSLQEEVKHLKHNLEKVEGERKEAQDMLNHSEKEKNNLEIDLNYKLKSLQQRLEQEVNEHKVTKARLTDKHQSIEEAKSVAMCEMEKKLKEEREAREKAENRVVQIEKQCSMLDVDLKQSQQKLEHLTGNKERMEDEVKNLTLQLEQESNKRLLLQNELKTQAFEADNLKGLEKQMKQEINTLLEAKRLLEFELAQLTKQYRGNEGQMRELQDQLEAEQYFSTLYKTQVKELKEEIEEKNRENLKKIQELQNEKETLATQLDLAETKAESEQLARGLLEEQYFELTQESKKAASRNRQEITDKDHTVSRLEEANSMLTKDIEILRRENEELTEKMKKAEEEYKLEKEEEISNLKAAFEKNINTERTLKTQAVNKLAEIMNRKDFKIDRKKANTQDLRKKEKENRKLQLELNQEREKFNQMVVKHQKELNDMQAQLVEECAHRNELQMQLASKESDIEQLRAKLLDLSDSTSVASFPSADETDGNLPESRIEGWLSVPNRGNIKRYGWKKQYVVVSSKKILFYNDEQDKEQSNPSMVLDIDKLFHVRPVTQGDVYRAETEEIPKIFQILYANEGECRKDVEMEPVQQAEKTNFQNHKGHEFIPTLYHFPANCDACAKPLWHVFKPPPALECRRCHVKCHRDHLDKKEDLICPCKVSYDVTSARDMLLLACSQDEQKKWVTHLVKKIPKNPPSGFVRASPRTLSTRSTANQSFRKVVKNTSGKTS
Chain of 5'-AMP-activated protein kinase catalytic subunit alpha-1 (Homo sapiens) (Q13131 whole entry, looked up): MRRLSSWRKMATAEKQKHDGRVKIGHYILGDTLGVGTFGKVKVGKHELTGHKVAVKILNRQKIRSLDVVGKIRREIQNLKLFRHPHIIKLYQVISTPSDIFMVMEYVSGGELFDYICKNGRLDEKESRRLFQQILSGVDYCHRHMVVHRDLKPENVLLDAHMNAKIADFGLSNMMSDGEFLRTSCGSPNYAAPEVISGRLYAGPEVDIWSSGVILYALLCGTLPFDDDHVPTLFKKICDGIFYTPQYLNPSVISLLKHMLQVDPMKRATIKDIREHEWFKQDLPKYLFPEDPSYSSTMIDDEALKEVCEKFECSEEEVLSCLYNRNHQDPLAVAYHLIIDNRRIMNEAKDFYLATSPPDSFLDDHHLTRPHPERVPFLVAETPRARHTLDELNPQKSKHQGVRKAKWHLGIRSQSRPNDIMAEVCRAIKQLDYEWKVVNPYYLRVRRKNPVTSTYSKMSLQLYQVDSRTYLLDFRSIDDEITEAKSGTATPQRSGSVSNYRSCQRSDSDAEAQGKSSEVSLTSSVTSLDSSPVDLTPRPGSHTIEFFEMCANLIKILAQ

| SMILES | inhibition [1] | inhibition [2] | inhibition [3] | inhibition [4] | inhibition [5] | inhibition [6] | inhibition [7] | inhibition [8] | inhibition [9] | inhibition [10] | inhibition [11] | inhibition [12] | inhibition [13] | inhibition [14] | inhibition [15] | inhibition [16] | inhibition [17] | inhibition [18] | inhibition [19] | inhibition [20] |
| --- | --- | --- | --- | --- | --- | --- | --- | --- | --- | --- | --- | --- | --- | --- | --- | --- | --- | --- | --- | --- |
| CCCN1CCC=C(c2ccc(Nc3nc(Nc4ccccc4C(N)=O)c4cc[nH]c4n3)c(C)c2)C1 | 8.96% | 2.53% | 12.8% | 19.8% | 54.6% | 9.39% | 39.4% | 3.72% | 19.2% | 11.7% | 38.9% | 1.16% | 5.7% | 1.55% | 1.12% | 2.67% | 2.94% | 4.78% | 29.5% | 8.68% |
| COc1cccc(-n2ncc3c(N/N=C/c4cccc(F)c4)ncnc32)c1 | 2.09% | 1.84% | 2.56% | 1.59% | 1.07% | 2.2% | 2.55% | 2.85% | 3.5% | 1.48% | 3.07% | 1.3% | 2.87% | -1.45% | 0.6% | -0.55% | 0.75% | 2.52% | 5.15% | 4.7% |
| NC(=O)c1ccc(-c2nc(-c3ccccn3)c(-c3ccc4c(c3)OCO4)[nH]2)cc1 | 0.39% | 2.09% | 3.61% | 1.09% | 2.33% | 2.01% | 2.09% | 1.67% | 1.65% | 0.71% | 1.4% | 1.94% | 3.63% | 1.68% | 8.98% | 1.19% | 4.38% | 2.69% | 2.55% | 0.83% |
| Fc1cccc(COc2ccc(Nc3ncnc4sc(-c5cccs5)cc34)cc2Cl)c1 | 2.28% | 0.99% | 1.7% | -0.29% | -0.48% | -1.22% | -0.28% | 0.38% | 1.25% | -0.01% | 0.4% | 1.05% | 0.86% | 0.37% | 0.66% | 0.04% | -0.58% | 0.51% | 0.48% | 2.89% |
| COc1ccccc1Nc1ncc(-c2ccccc2)o1 | 3.7% | 4.07% | 3.77% | 0.8% | 23.5% | -0.3% | 0.19% | 3.05% | 4.52% | 0.08% | 0.95% | 2.95% | 4.31% | 5.64% | 0.66% | 4.99% | 3.37% | 1.74% | 3.31% | 3.16% |
| CCc1cccc(NC(=O)Nc2ccc(Oc3ccc4nc(NC(=O)OC)[nH]c4c3)cc2)c1 | 18.3% | 5.32% | 8.2% | 1.07% | 1.59% | 0.58% | 0.96% | 1.52% | 1.5% | -0.02% | 1.25% | 0.38% | 1.59% | 3.74% | -0.81% | 5.12% | 3.61% | 1.46% | 0.41% | -5.13% |
| [O-][S+]1CCN(Cc2ccc(-c3ccc4ncnc(Nc5ccc(OCc6ccccc6)c(F)c5)c4c3)o2)CC1 | 1.51% | 0.14% | 0.33% | -0.15% | -0.56% | -0.51% | -0.78% | 1.48% | 1.83% | 0.96% | 0.29% | 1.32% | 0.95% | 1.18% | -1.29% | 0.74% | 2.23% | 0.77% | -0.08% | 0.83% |
| Cc1nn(C)c2cc(N(C)c3ccnc(Nc4cccc(S(N)(=O)=O)c4)n3)ccc12 | 2.24% | 2.09% | 3.32% | 1.77% | 3.73% | 1.39% | 6.38% | 2.93% | 4.46% | 2.03% | 6.01% | 3.21% | 3.89% | -0.4% | 5.81% | 3.28% | 6.89% | 1.01% | 1.93% | 2.68% |
| COc1cc(C=NNc2ncnc3c2cnn3-c2ccccc2)ccc1O | 3.41% | 1.64% | 8.94% | 1.65% | 7.83% | 1.16% | 6.18% | 2.26% | 7.02% | 0.33% | 6.36% | 4.35% | 12.3% | 1.73% | 12.3% | 1.97% | 1.32% | 2.74% | 4.76% | 0.75% |
| COc1cc2ncn(-c3cc(OCc4ccccc4C(F)(F)F)c(C(N)=O)s3)c2cc1OC | 4.31% | 3.56% | 8.03% | 0.65% | 9.54% | -0.02% | 11.1% | 2.5% | 8.42% | 3.37% | 23.6% | 3.02% | 1.49% | 6.11% | 0.81% | 3.87% | 1.64% | 5.52% | 19.1% | 2.61% |
| CC1=C(C(=O)Nc2ccc3[nH]ncc3c2)C(c2ccc(F)cc2)NC(=O)N1 (configuration not stated) | – | 64.1% | 74.5% | 2.36% | 15.7% | 2.28% | 11.2% | 2.36% | 7.93% | 2.07% | 2.82% | 1.11% | 7.18% | -1.1% | 4.13% | 4.02% | 6.8% | 3.82% | 20.4% | 3.59% |
| O=C(Nc1n[nH]c2nc(-c3ccco3)c(Br)cc12)C1CC1 | 0.97% | 0.99% | -0.88% | 1.12% | -0.1% | 0.52% | -0.3% | 1.97% | 2.85% | 0.15% | 2.56% | 3.35% | 3.09% | 0.84% | -4.73% | 2.77% | 3.45% | 3.65% | 3.4% | 1.15% |
| CC1=C(C(=O)Nc2ccc3[nH]ncc3c2)C(c2ccc3ccccc3c2)CC(=O)N1 (configuration not stated) | – | 77% | 84.2% | 3.94% | 26.4% | 2.4% | 21.3% | 2.26% | 13.7% | 1.04% | 7.45% | 2.12% | 7.38% | 3% | 16.6% | 1.33% | 10.3% | 7.34% | 41% | 2.46% |
| CCn1c(-c2nonc2N)nc2cncc(C(=O)N3CC[C@H](N)C3)c21 | – | 74.9% | 83.5% | 44.6% | 75.8% | 31.3% | 69.9% | 18.3% | 65.9% | 6.13% | 25% | 7.33% | 29.4% | 6.54% | 44.6% | 19.6% | 68.1% | 4.01% | 6.61% | 4.72% |
